{
  "source": "PubChem BioAssay (NCI)",
  "note": "About 83,000 compounds went through this panel and 20% of them were active in at least one assay; those are over-represented in the sample as a whole.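 Results are percent growth after 48 hours of single-concentration exposure. 100 means growth as in untreated cells, lower positive values show inhibition; negative values down to -100 show cell death.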 A number with no mark means an inactive call. Calls of active or inactive are those of the source.",
  "data": [
    {"test_system": "SK-MEL-5 melanoma", "experiment": "NCI-60 one-dose screen, 48 h (100 = growth as untreated, 0 = no growth, -100 = all killed)", "details": "10 µM unless noted", "experimental": "Growth inhibition of the SK-MEL-5 human tumor cell line is measured as a screen for anti-cancer activity. Cells are grown in 96 well plates and exposed to the test compound for 48 hours. Compounds are tested at a single concentration, which is 10^-5 M for most compounds. The reported endpoint is percent growth (GI% or GIPRCNT), where numbers from 0 - 100% represent growth inhibition, and numbers from -100% - 0 represent cell death. For example, a value of 40 represents 60% growth inhibition. A value of 0 means no net growth occurred over the course of the experiment. A value of -40 indicates 40% of cells at the beginning of the experiment died by the end of the experiment. A value of -100 means all cells are dead at the end of the experiment.\nNCI-60 Human Tumor Cell Lines Screen was performed using the standard one-dose NCI protocol, which is described in more detail at https://dtp.cancer.gov/discovery_development/nci-60/default.htm.\nCompounds with GIPRCNT values below 10 were considered active. Activity score was based on GIPRCNT using the following formula: […]\nScore is 0 for GIPRCNT values of 100 or above, 50 for GIPRCNT values of 0, and 100 for GIPRCNT values of -100.", "values": [
      {"smiles": "CC(=O)OCC1OC(OC2C(COC(C)=O)OC(OCCC[S-])C(OC(C)=O)C2OC(C)=O)C(OC(C)=O)C(OC(C)=O)C1OC(C)=O.[Au+].c1ccc(CN2[CH-]N(Cc3ccccc3)C(c3ccccc3)=C2c2ccccc2)cc1", "note": "(stereo not given)", "growth": "-12.6% (active)"},
      {"smiles": "COc1cc2c(Nc3ccc(NC(=O)Nc4ccc(Cl)c(C(F)(F)F)c4)c(Cl)c3)ncnc2cc1OCCCN1CCN(C)CC1", "growth": "-44.6% (active)"},
      {"smiles": "C=C(C)[C@@H]1CC[C@]2(C(=O)N=C=S)CC[C@]3(C)[C@H](CC[C@@H]4[C@@]5(C)CCC(=O)C(C)(C)[C@@H]5CC[C@]43C)[C@@H]12", "growth": "77.7%"},
      {"smiles": "O=C1c2ccccc2C(=O)c2c1oc1c2c(=O)[nH]c2ccccc21", "growth": "79.7%"},
      {"smiles": "N#CCNc1ccc(C(=O)O)cc1", "growth": "101%"},
      {"smiles": "COc1cc(-c2nn(-c3ccc(Br)cc3)cc2CO)ccc1O", "growth": "94.1%"},
      {"smiles": "CCCCC1=c2c([nH]c3ccc(OC)cc23)=NC2C=CC=NC12", "note": "(stereo not given)", "growth": "84.3%"},
      {"smiles": "COc1cc(NC(=O)c2cc(O)c(C/C=C(\\C)CCC=C(C)C)c(O)c2)cc2c1O[C@]1(C)CC[C@@H](O)C(C)(C)[C@H]1C2", "growth": "-68.2% (active)"},
      {"smiles": "Cc1cccc(C)c1Nc1nnc(-c2ccc(F)cc2)o1", "growth": "98.9%"},
      {"smiles": "O=C(CSC(=S)N1CCCCC1)Nc1ccccc1", "growth": "97.5%"},
      {"smiles": "COc1cc(NCC(=O)Nc2cc(Nc3ccc(C)cc3)ncn2)c(Cl)c(OC)c1Cl", "growth": "91.6%"},
      {"smiles": "COc1cc(/C=N/Nc2nc(-c3ccc(F)cc3)c(C#N)c(N3CCOCC3)n2)ccc1O", "growth": "102%"},
      {"smiles": "CN(C)CSc1nc2ccccc2s1", "growth": "96.9%"},
      {"smiles": "N#Cc1ccc(Oc2ccc3ccc(=O)oc3c2)cc1", "growth": "103%"},
      {"smiles": "C#C[C@@]1(O)[C@@H](CO)O[C@@H](n2cc(F)c3c(N)ncnc32)[C@@H]1O", "growth": "-86.9% (active)"},
      {"smiles": "COC(=O)c1nc(-c2ccccc2)oc1S(=O)(=O)n1nc(C)cc1N", "growth": "92.3%"},
      {"smiles": "N#CC1C(c2ccc(Cl)cc2)=Nc2c(c(-c3ccccc3)nn2-c2ccccc2)C12C(=O)Nc1ccc(Cl)cc12", "note": "(stereo not given)", "growth": "46.5%"},
      {"smiles": "CN(CCC#N)C(=O)Nc1ccccc1", "growth": "110%"},
      {"smiles": "CC(C)(C)c1nc2c(s1)c1nc(N)ncc1c1ccc(NS(=O)(=O)c3c(F)cccc3F)c(F)c12", "growth": "36.1%"},
      {"smiles": "Fc1ccc(N/N=C/c2ccc(-n3cccn3)cc2)cc1", "growth": "107%"},
      {"smiles": "O=C(CCl)N1CCCc2ccccc21", "growth": "95.7%"},
      {"smiles": "COc1ccc(-c2nnc(N3CCN(C(=O)CN4CCN(c5ccc(OC)cc5)CC4)CC3)nc2-c2ccc(OC)cc2)cc1", "growth": "-50.2% (active)"},
      {"smiles": "N#Cc1c(-c2ccc(Cl)cc2)cc(-c2cc3ccccc3o2)nc1SCC(=O)c1ccc(Cl)cc1", "growth": "100%"},
      {"smiles": "Nc1ccc(C(=O)Nc2cccc(C(=O)Nc3ccc4c(O)c(N=Nc5ccc(N=Nc6ccc(S(=O)(=O)O)cc6)cc5)c(S(=O)(=O)O)cc4c3)c2)cc1", "growth": "107%"},
      {"smiles": "Cc1cnc(SCc2ccc(Cl)cc2Cl)nc1Nc1ccc(Cl)c(Cl)c1", "growth": "93.4%"},
      {"smiles": "Nn1c(SCC(=O)Nc2ccc(Cl)cc2)nnc1-c1cc(F)c(Cl)cc1Cl", "growth": "86.6%"},
      {"smiles": "O=C(O)CCNC1CCCCC1", "growth": "108%"},
      {"smiles": "Cc1cc(Cl)cc(CN(Cc2ccccc2)Cc2c(O)ccc3ccccc23)c1O", "growth": "95.1%"},
      {"smiles": "Sc1cccc2cccnc12", "growth": "-10.9% (active)"},
      {"smiles": "Nc1c(C(=O)Nc2ccccn2)sc2nc3c(cc12)CCCC3", "growth": "26.3%"},
      {"smiles": "C=C1C(=O)O[C@H]2[C@H]1CC/C(C=Nc1c(N)cc(F)cc1Br)=C\\CC[C@@]1(C)O[C@@H]21", "growth": "96.9%"},
      {"smiles": "CC(C)(C)CC(C)(C)Cc1ccc(OCCOCC[N+](C)(C)Cc2ccccc2)cc1", "growth": "-98.8% (active)"},
      {"smiles": "S=C(Nc1ccccc1)c1ccccn1", "growth": "102%"},
      {"smiles": "COc1ccc2nc(-c3ccc(OC)c(OC)c3)cc(-c3nnc(SCC(=O)Nc4ccc(/C(C)=N\\O)cc4)n3-c3ccccc3)c2c1", "growth": "71.7%"},
      {"smiles": "CCC[S@@](=O)c1ccc2nc(NC(=O)OC)[nH]c2c1", "growth": "83.3%"},
      {"smiles": "CCCCCCC/C=C/[C@H]1O[C@]23C(=O)C[C@@]4(C[C@@H](OC5OC(CO)C(O)C(O)C5O)C[C@@H]4[C@H]2C=C1C)OC3=O", "note": "(stereo not given in full)", "growth": "8.74% (active)"},
      {"smiles": "C=C(C)[C@@H]1CC[C@]2(C(=O)OCCOCCOCC[P+](c3ccccc3)(c3ccccc3)c3ccccc3)CC[C@]3(C)[C@H](CC[C@@H]4[C@@]5(C)CC[C@H](OC(C)=O)C(C)(C)[C@@H]5CC[C@]43C)[C@@H]12", "growth": "-98.5% (active)"},
      {"smiles": "Nc1c(C(=O)Nc2ccccn2)sc2nc3c(cc12)C(=O)CCC3", "growth": "17.1%"},
      {"smiles": "Cc1cc(C)c(NC(=O)c2sc3nc4c(cc3c2N)CCCCCC4)c(C)c1", "growth": "57.1%"},
      {"smiles": "CCOCCc1c(O)nc(SC)[nH]c1=O", "growth": "103%"}
    ]}
  ]
}
